Among the data in PubChem BioAssay AID1069 (NMMLSC, 2008) are side scatter shift values, retold here.

Active and inactive are the calls of the source.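 How the source made its calls: active means high combined rank on largest and smallest cell-count-weighted shift across three tests, rank score above 45, floors 50 and 25 (some results past the limit were not filed as active); inactive means the rest.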

The nature of the first experiment: activators of LNCaP cell differentiation, retest, confirmation, side scatter shift, flow cytometry (AID 1069).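 Further: LNCaP human prostate cancer cells in low-serum medium with charcoal-stripped FBS; percent of cells with raised granularity gated so DMSO controls show 10%.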 The note with it: 4 d, at 100 µM, stronger effect = higher value. In general terms: Flow cytometry measures light scatter and fluorescence of single cells or particles in a stream.
As for `CCOC(=O)N1CCC(NC(=O)C2CCCN(Cc3nc(-c4cccc(Cl)c4)oc3C)C2)CC1` (stereo not drawn), the side scatter shift is 21.2% (inactive).
As to `Cc1cc(=O)n2nc(N3CCCC3C(=O)NCc3ccccn3)sc2n1` (stereo not drawn), the side scatter shift was 4% (inactive).
`COC(=O)c1ccccc1NC(=O)CN1CCC(n2nnc3cc(F)ccc32)CC1`: the side scatter shift was 25.9% (inactive).
On to `CCOC(=O)c1c(C)n(C)c2ccc(OCC(O)CNC(CC)CO)cc12` (stereo not drawn), for which the side scatter shift was 58.6% (active).
Turning to `Cc1ccccc1-c1nc(CN2CCC(C(=O)N3CCC(C(N)=O)CC3)CC2)c(C)o1`, the side scatter shift was 12% (inactive).
Same read-out and setting: to `COc1ccc(-c2cc(C(F)(F)F)nc(N3CCN(c4ccc(F)cc4)CC3)n2)cc1OC` belongs 22.3% (inactive); to `O=C(NCCc1c[nH]c2ccccc12)C(F)(F)C(F)F`, 9% (inactive); to `O=C(CN1CCC(n2nnc3cc(F)ccc32)CC1)Nc1ccc2c(c1)CCC2`, 6.2% (inactive).
As to `Cc1onc(-c2ccccc2Cl)c1C(=O)N(C)C1CCCCC1`, the side scatter shift was 16% (inactive).
In the case of `c1cncc(-c2nc3ccccc3o2)c1`, the side scatter shift is 10.2% (inactive).

Staying with this experiment, now noted: 4 d, side scatter shift, at 10 µM, stronger effect = higher value.
For the compound `COc1ccc(-c2cc(C(=O)NCc3ccc(Cl)cc3)no2)cc1OC`, the side scatter shift was found to be 7.15%.
Regarding `CC(=O)Nc1cc(C(=O)N2CCOCC2)ccc1S(=O)(=O)c1ccc(C)cc1`, the side scatter shift came out at 2.95%.
As for `COc1ccc(-c2nc(CN3CCC(C(=O)N4CCc5ccccc54)CC3)c(C)o2)cc1OC`, the side scatter shift was found to be 2.7%.
Regarding `c1ccc(N2CCN(c3nnc(Cc4cccnc4)c4ccccc34)CC2)nc1`, the side scatter shift was found to be 8%.
Still for that read-out and setting: for `Cc1ccc(S(=O)(=O)NCCCCC(NC(=O)OC(C)(C)C)C(=O)O)cc1` (stereo not drawn) (tested in a mixture with another compound) the value was 5.45%; for `Cc1cccc(-c2nc(CN3CCCC(C(=O)NC4CCCCC4)C3)c(C)o2)c1` (stereo not drawn), 7.35%; for `CC1CCCCN1CCNC(=O)c1ccc2c(=O)n(CCc3ccccc3)c(=O)[nH]c2c1` (stereo not drawn), 18.2%.
For the compound `O=C1CCCc2c1cc(C(=O)NC1CCSC1=O)c(=O)n2-c1ccccc1` (stereo not drawn), the side scatter shift came to 4.8%.
As to `CCOc1ccc(-n2cc(C(=O)N3CCC(C)CC3)c3cc(OC)c(OC)cc3c2=O)cc1`, the side scatter shift turned out to be 18.7%.
`CCn1c(=N)n(CC(O)COc2cccc(C)c2)c2ccccc21` (stereo not drawn): the side scatter shift worked out at 9.75%.
The same measure, in the same setting: to `O=C(COc1ccc(S(=O)(=O)N2CCCC2)cc1Cl)NC1CC1` belongs 1.25%; to `CCOc1ccccc1NC(=O)c1nc[nH]c1C(=O)Nc1ccccc1OCC`, 6.05%.
Take `O=C(CCN1C(=O)COc2ccccc21)NCCCN1CCN(c2ccccc2F)CC1`: the side scatter shift is 4.4%.
As to `Cc1ccc(Cl)cc1N1CCN(C(=O)c2cc3c(=O)n(C)c4ccccc4c3n2C)CC1`, the side scatter shift came to 22.5%.
The same measure, in the same setting: to `Cc1ccc(C)c(N2CCN(CCCNC(=O)Cn3cc4c(n3)CCC(C)C4)CC2)c1` (stereo not drawn) belongs 25.6%; to `CCCS(=O)(=O)N1CCCC(C(=O)NCCCN2CCN(c3ccccc3F)CC2)C1` (stereo not drawn), 5.95%.
Still for that read-out and setting: to `COC(=O)c1ccccc1S(=O)(=O)N(Cc1cc2cc3c(cc2[nH]c1=O)OCO3)C1CCCCC1` belongs 8.05%; to `COc1ccc2c(c1)CCc1c(C(=O)Nc3cc(C)n(Cc4ccc(Cl)cc4)n3)noc1-2`, 7.45%.
`Cc1oc(-c2ccccc2F)nc1CN1CCC(C(=O)NC2CCCCCCC2)CC1`: the side scatter shift was determined as 9.45%.
For the compound `CCOC(=O)C1CCN(S(=O)(=O)c2ccc(-c3nc4ccccc4s3)s2)CC1`, the side scatter shift was 7.85%.
Still for that read-out and setting: for `Cc1ccccc1-c1nc(CN2CCC(C(=O)N3CCN(c4ccccn4)CC3)CC2)c(C)o1` the value was 12.9%.
Same read-out and setting: for `COc1ccc(-n2nnnc2SCC(=O)c2ccc(O)c(O)c2)cc1` the value was 2.75%; for `COc1ccc(N2CCN(CCCNC(=O)C3CCCN(S(=O)(=O)c4cnc[nH]4)C3)CC2)cc1` (stereo not drawn), 4.05%; for `CCOC(=O)c1c(NCc2ccc3c(c2)OCO3)c2ccccc2[nH]c1=O`, 4.75%.
Regarding `COc1ccccc1CNC(=O)C1CCN(Cc2nc(-c3cccc(Cl)c3)oc2C)CC1`, the side scatter shift turned out to be 3.35%.
Turning to `CCOC(=O)N1CCC(NC(=O)c2cc3c(-c4ccc(OC)c(OC)c4)nn(C)c3s2)CC1`, the side scatter shift worked out at 3.9%.
In the case of `CN(C)c1ccc(-c2nn3c(-c4ccc(Cl)cc4Cl)nnc3s2)cc1`, the side scatter shift was found to be 4.15%.
`CCOc1ccccc1NC(=O)CCC(=O)O`: the side scatter shift was 6.85%.
Still for that read-out and setting: to `CCOC(=O)N1CCC(NC(=O)C2CCCN(Cc3nc(-c4cccc(Cl)c4)oc3C)C2)CC1` (stereo not drawn) belongs 5.35%; to `Cc1cc(=O)n2nc(N3CCCC3C(=O)NCc3ccccn3)sc2n1` (stereo not drawn), 7.1%.
The same measure, in the same setting: to `COC(=O)c1ccccc1NC(=O)CN1CCC(n2nnc3cc(F)ccc32)CC1` belongs 6.9%; to `CCOC(=O)c1c(C)n(C)c2ccc(OCC(O)CNC(CC)CO)cc12` (stereo not drawn), 3.3%; to `Cc1ccccc1-c1nc(CN2CCC(C(=O)N3CCC(C(N)=O)CC3)CC2)c(C)o1`, 10.9%.
In the case of `COc1ccc(-c2cc(C(F)(F)F)nc(N3CCN(c4ccc(F)cc4)CC3)n2)cc1OC`, the side scatter shift was 3.05%.
As for `O=C(NCCc1c[nH]c2ccccc12)C(F)(F)C(F)F`, the side scatter shift was 5.05%.
As to `O=C(CN1CCC(n2nnc3cc(F)ccc32)CC1)Nc1ccc2c(c1)CCC2`, the side scatter shift was determined as 1.9%.
Take `Cc1onc(-c2ccccc2Cl)c1C(=O)N(C)C1CCCCC1`: the side scatter shift is 5.1%.
Consider `c1cncc(-c2nc3ccccc3o2)c1`, for which the side scatter shift is 2.9%.
